The values that follow come from PubChem BioAssay (Tox21).

“And” between values parts separate entries of the source, which are not always exact repeats. Equal entries are not always repeated. Inconclusive results are not listed. A call without a number means that no potency is given here. The source holds several records for some structures; these can differ, active in one and inactive in another. The source made the active and inactive calls. The call rests on the fitted dose curve; in most records, active means well fitted cell-killing curve with a large enough effect in the repeat runs; inconclusive means weak or mixed curves, or effect the other way; inactive means no such curve, though single readings can be large or run the other way.
Potency means the concentration at half of the fitted maximal effect.

The experiment can be described thus: qHTS assay to identify small molecule agonists of the estrogen receptor alpha (ER-alpha) signaling pathway in the presence of an antagonist - cell viability counter screen (AID 1259386).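 Further: cells exposed to compounds for 22 h at 37 °C before the viability read; nearly all actives have a fitted effect of over 30% in size.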 Conditions: VM7Luc4E2 viability, CellTiter-Fluor fluorescence, 22 h; series mostly up to 92.4 µM; activity change, negative = cytotoxicity: at the top concentration. The text has this:
National Center for Advancing Translational Sciences [NCATS]
NIH Chemical Genomics Center [NCGC]
U.S. Environmental Protection Agency [EPA]
National Institutes of Environmental Health Sciences [NIEHS]
National Toxicology Program [NTP]
U.S. Food and Drug Administration [FDA]
Estrogen receptor (ER), a member of nuclear hormone receptor plays an important role in development, metabolic homeostasis and reproduction. Two subtypes of ER, ER-alpha and ER-beta, have similar expression patterns with some uniqueness in both types. Endocrine disrupting chemicals (EDCs) and their interactions with steroid hormone receptors like ER causes disruption of normal endocrine function. Therefore, it is important to understand the effect of environmental chemicals in ER signaling pathway. For identifying ER agonists, VM7Luc4E2 cell line has been used in the current assay.
VM7Luc4E2 cell line (provided by Denison MS, University of California) endogenously expresses full-length ER-alpha and is stably transfected with a plasmid containing four estrogen responsive elements (ERE) upstream of a luciferase reporter gene. This current screening for measuring luciferase reporter gene activity using VM7Luc4E2 cells against Tox21 10K library collection is a confirmation study on agonist mode screening in presence of ER-antagonist (ICI-182,780) at 10.0nM final concentration. The cytotoxicity of the compounds was tested in parallel by measuring the cell viability using CellTiter-Fluor assay system (Promega, Madison, WI) in the same wells.
Tox21 Assay Protocol Summary:
VM7Luc4E2 cells were cultured in phenol red free assay medium containing 10% charcoal stripped FBS for 5 days prior to the assay. The cells were dispensed at 4,000 cells in 4uL of assay medium per well into white wall/solid-bottom 1536-well plates (Corning Life Sciences, Corning, NY) using a Multidrop Combi (Thermo Fisher Scientific Inc., Waltham, MA) dispenser. After the assay plates were incubated at 37C and 5% CO2 for 24hr, 1uL of 10.0nM (final concentration) ICI-182,780 or assay buffer was added using two separate tips of Flying Reagent Dispenser (FRD, Aurora Discovery, San Diego, CA). Then 23nL of compounds dissolved in DMSO at 15 concentrations and positive controls or DMSO only was transferred to the assay plates by a Pintool station (Wako, San Diego, CA). The assay plates were incubated at 37C and 5% CO2 for 22hr. After 21hr incubation at 37C, 1uL/well CellTiter-Fluor reagent (Promega Corporation, Madison, WI) was added to each well using FRD and after 1hr incubation at 37C and 5% CO2, the fluorescence signal was measured on ViewLux plate reader (PerkinElmer, Shelton, CT).
On to `O=[N+]([O-])O`, for which the Potency result is “inactive”.

In the case of `COP(=O)(OC)OC=C(Cl)Cl`, the Potency entry is “inactive”.

`COc1ccccc1N`: the Potency result was “inactive”.

As for `CC(=O)O`, the Potency entry was “inactive”.

For the molecule `CCCCCCCCCCCCOS(=O)(=O)O`, the Potency result is “inactive”.

As to `O=C(O)C(Cl)(Cl)Cl`, the Potency result was “inactive”.

On to `CCC(=O)C(CC(C)N(C)C)(c1ccccc1)c1ccccc1` (stereo not given), for which the “activity change, negative = cytotoxicity” value is -3.5% [at 42.5 µM] (inactive).

Turning to `CCCCCCCCCCCC(=O)O`, the Potency entry is “inactive”.

Turning to `CCCCCCCCCCCCCCCCn1cc[n+](C)c1`, the Potency entry was “inactive and 55 µM (active) and 21.7 µM (active)”.

Consider `CN(C)[C@@H]1C(=O)C(C(N)=O)=C(O)[C@@]2(O)C(=O)C3=C(O)c4c(O)cccc4[C@@](C)(O)[C@H]3[C@H](O)[C@@H]12`, for which the Potency entry was “inactive”.

`CCn1cc[n+](C)c1C`: the Potency entry is “inactive”.

On to `C[N+](C)(C)Cc1ccccc1`, for which the Potency result was “inactive”.

Consider `O=C(O)CCl`, for which the Potency entry is “inactive”.

As for `Nc1ccc(Cl)cc1`, the Potency entry is “inactive”.

As to `COCC(=O)N(c1c(C)cccc1C)C(C)C(=O)OC` (stereo not given), the Potency entry was “inactive”.

For `C=CCOC(Cn1ccnc1)c1ccc(Cl)cc1Cl` (stereo not given), the “activity change, negative = cytotoxicity” value was -4.44% [at 42.5 µM] (inactive).

As for `COP(=O)(OC)C(O)C(Cl)(Cl)Cl` (stereo not given), the Potency entry was “inactive”.

Regarding `Oc1ccccc1-c1ccccc1`, the Potency entry was “inactive”.

For `CCCC[n+]1ccc(C)cc1`, the Potency result is “inactive”.

As for `C[C@]12CCC(=O)C=C1CC[C@@H]1[C@@H]2CC[C@]2(C)C(=O)CC[C@@H]12`, the Potency entry is “inactive”.

Consider `Nc1ccccc1`, for which the Potency entry was “inactive”.

Consider `CCNc1nc(Cl)nc(NCC)n1`, for which the Potency result was “inactive”.

For `CC[N+](CC)(CC)CC`, the Potency result is “inactive”.

As for `O=C(O)COc1ccc(Cl)cc1Cl`, the Potency entry is “inactive”.

As for `CC(Cl)(Cl)C(=O)O`, the Potency result is “inactive”.

As for `CCCC[n+]1ccccc1`, the Potency entry was “inactive”.

As for `CCOP(=S)(OCC)Oc1ccc2c(C)c(Cl)c(=O)oc2c1`, the Potency entry is “inactive”.

As to `O=S(=O)(O)O`, the Potency entry is “inactive”.

`COc1ccc(N)cc1`: the Potency result is “inactive”.

In the case of `CCCC[N+]1(C)CCCCC1`, the Potency entry is “inactive”.

For the molecule `CCC[N+]1(C)CCCC1`, the Potency entry is “inactive”.

Consider `O=C(O)c1nc(Cl)ccc1Cl`, for which the Potency result is “inactive”.

In the case of `OCCOc1ccccc1`, the Potency entry was “inactive”.

Consider `O=c1nc(O)n(Cl)c(=O)n1Cl`, for which the Potency result is “inactive”.

Regarding `CCCC[n+]1cccc(C)c1`, the Potency result was “inactive”.

Turning to `CC[N+]1(C)CCCC1`, the Potency result was “inactive”.

Regarding `CCCn1cc[n+](C)c1`, the Potency result was “inactive”.

For the molecule `O=C(O)C(Cl)Cl`, the Potency result was “inactive”.

For `O=[N+]([O-])c1ccccc1O`, the Potency entry is “inactive”.

`Cc1cc(Cl)ccc1N`: the Potency result is “inactive”.
